Experiment [1] can be described thus: APR_HepG2_CellLoss_72hr: Apredica 72-hour HepG2 Assay for Cell Loss (AID 2282915). Conditions: high-content imaging. In outline:
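HepG2 cells exposed 72 h to compound at 0.39–200 uM (10 concentrations, duplicate) in 0.5% DMSO. Fixed with 3.7% formaldehyde and Hoechst 33342-stained. Imaged at 20x; nuclear count gives cell number, fitted bidirectionally versus DMSO.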

Experiment [2] in a line: APR_HepG2_P-H2AX_72hr: Apredica 72-hour HepG2 Assay for H2AX Phosphorylation (AID 2282916).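 Further: phospho-histone H2A.x immunostain intensity per cell marking DNA damage.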 To be noted: imaging, actives raise or lower the signal. In outline: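 HepG2; cpd 0.39–200 uM ×10 conc, duplicates; 0.5% DMSO; 72 hr. Fix 3.7% formaldehyde 30 min RT, 0.5% Triton X-100 10 min. Anti-phospho-H2A.x 1:200 + Hoechst 2 ug/mL, 60 min RT; ArrayScan imaging.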
Experiment [3] can be described thus: APR_HepG2_MitoMembPot_72hr: Apredica 72-hour HepG2 Assay for Mitochondrial Membrane Potential (AID 2282917). Conditions: imaging, actives raise or lower the signal. In outline:
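HepG2 cells dosed 72 hr with compound at 0.39–200 uM in duplicate, 0.5% v/v DMSO final. Mitochondria stained with 250 nM MitoTracker Red CMXRos for 30 min before formaldehyde fixation, imaged by high-content fluorescence; bidirectional fit versus DMSO.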

The nature of experiment [4]: APR_HepG2_MitoticArrest_72hr: Apredica 72-hour HepG2 Assay for Mitotic Arrest (AID 2282918). Conditions: high-content imaging, actives raise or lower the signal. In outline:
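HepG2 cells treated 72 h at 0.39–200 uM, 0.5% DMSO final; formaldehyde-fixed, stained with Hoechst 33342 and phospho-histone H3 antibody, imaged by high-content fluorescence; bidirectional fit versus DMSO.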

Experiment [5] is described as follows: APR_HepG2_MicrotubuleCSK_72hr: Apredica 72-hour HepG2 Assay for Microtubule CSK Stabilty (AID 2282919). Conditions: HepG2 microtubule cytoskeleton, high-content imaging, actives raise or lower the signal. In outline:
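HepG2 cells were exposed 72 hr to compound at 0.39–200 uM in duplicate (0.5% DMSO final), then fixed and permeabilized. Alpha-tubulin immunofluorescence was imaged by high-content microscopy, with bidirectional fitting against DMSO and taxol as positive control.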

Experiment [6] in a line: APR_HepG2_P-H2AX_24hr: Apredica 24-hour HepG2 Assay for H2AX Phosphorylation (AID 2282920). To be noted: high-content imaging, actives raise or lower the signal. Summed up:
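HepG2 cells dosed 24 h at 0.39–200 uM (10 points, duplicate, 0.5% DMSO final). Formaldehyde-fixed and permeabilized, then immunostained for phospho-H2A.x with Hoechst. Fluorescence quantified by high-content imaging, fitted bidirectionally versus DMSO.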

Experiment [7] is described as follows: APR_HepG2_StressKinase_72hr: Apredica 72-hour HepG2 Assay for Stress Kinase (AID 2282921). Conditions: HepG2 stress kinase (phospho-c-Jun) imaging, actives raise or lower the signal. In outline:
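Dose 0.39–200 uM (10 pts, duplicate), 0.5% DMSO; 72 h; fix 3.7% formaldehyde 30 min RT; Triton permeabilize; anti-phospho-c-Jun/Cy3 + Hoechst 60 min RT; image 20x; fit gain/loss vs DMSO.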

The nature of experiment [8]: APR_HepG2_StressKinase_24hr: Apredica 24-hour HepG2 Assay for Stress Kinase (AID 2282922). To be noted: HepG2 stress kinase (phospho-c-Jun) imaging, actives raise or lower the signal. Summed up: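 HepG2 cells exposed 24 h to 0.39–200 uM compound in duplicate (0.5% v/v DMSO final). Cells fixed in 3.7% formaldehyde, permeabilized and immunostained for phospho-c-Jun; read by high-content fluorescence imaging, fitted bidirectionally against DMSO.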

A short description of experiment [9]: APR_HepG2_p53Act_72hr: Apredica 72-hour HepG2 Assay for p53 Activation (AID 2282923).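 Further: average cellular p53 protein immunofluorescence intensity in HepG2 cells.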 To be noted: high-content imaging, actives raise or lower the signal. Summed up:
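10-pt conc. 0.39–200 uM, duplicate, 0.5% DMSO; 72 hr exposure; 3.7% formaldehyde fix, 0.5% Triton perm; sheep anti-p53/Cy5 + Hoechst; ArrayScan 20x, 6 images/well; gain/loss fit vs DMSO.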

Experiment [10] in a line: APR_HepG2_MitoMass_72hr: Apredica 72-hour HepG2 Assay for Mitochondrial Mass (AID 2282924).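 Further: MitoTracker Red CMXRos stain intensity per cell imaged as mitochondrial mass.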 Conditions: high-content imaging, actives raise or lower the signal. Summed up: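 HepG2 cells dosed 72 hr at 0.39–200 uM (0.5% DMSO), in duplicate. MitoTracker Red CMXRos 250 nM loaded 30 min before formaldehyde fixation; high-content fluorescence imaging, bidirectional fit versus DMSO.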

A short description of experiment [11]: APR_HepG2_NuclearSize_72hr: Apredica 72-hour HepG2 Assay for Nuclear Size (AID 2282925). To be noted: high-content imaging, actives raise or lower the signal. Summed up:
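HepG2 cells dosed 72 h at 0.39–200 uM (10 concentrations, duplicate) in 0.5% v/v DMSO final. Fixed, Hoechst 33342-stained nuclei imaged; nuclear diameter measured by automated image analysis. Bidirectional fit versus DMSO.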

Experiment [12] is described as follows: ATG_CRE_CIS: Attagene CIS-FACTORIAL HepG2 Assay for human cAMP Responsive Element (CRE) binding protein 3 (AID 2282926). Conditions: HepG2 CRE cis-reporter, Attagene multiplexed mRNA; actives raise or lower the signal. In outline: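 HepG2 cells transiently transfected with cis-element-driven multiple reporter transcription units; CRE reporter mRNA measured 24 h after dosing by RT-PCR, 6-FAM labelling, HpaI digestion and capillary electrophoresis. Bidirectional fit versus DMSO baseline.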

In experiment [13] the target is CCAAT/enhancer-binding protein beta (Homo sapiens) (UniProt P17676). The experiment is described as follows: ATG_C_EBP_CIS: Attagene CIS-FACTORIAL HepG2 Assay for human CCAAT/Enhancer Binding Protein (C/EBP) beta (AID 2282927). Conditions: HepG2 Attagene cis-factorial transcription factor reporter; actives raise or lower the signal. Summed up: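 HepG2 transiently transfected with multiplexed reporter units under cis-regulatory promoters reporting endogenous C/EBPb activity. After 24 h exposure, reporter mRNA assayed by RT-PCR, fluorescent labelling, HpaI digestion and capillary electrophoresis; bidirectional fitting versus DMSO.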

The nature of experiment [14]: ATG_CMV_CIS: Attagene CIS-FACTORIAL HepG2 Assay for human CMV (Internal Marker) (AID 2282928).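 Further: endpoint acts as a background internal control marker rather than a target.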 To be noted: HepG2 CMV promoter reporter, transcription factor profiling; actives raise or lower the signal. In outline: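 Cell system: HepG2, transiently transfected multiple reporter units under cis promoters. Exposure: 24 h. Detection: RT-PCR, FAM labeling, HpaI digestion, capillary electrophoresis. Analysis: bidirectional, DMSO baseline.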

In experiment [15] the target is Aryl hydrocarbon receptor (Homo sapiens) (UniProt P35869). Put plainly: ATG_Ahr_CIS: Attagene CIS-FACTORIAL HepG2 Assay for human Aryl Hydrocarbon Receptor (Ahr) (AID 2282930). To be noted: HepG2 AhR cis-factorial reporter transcription; actives raise or lower the signal. In outline:
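HepG2 cells transiently transfected with cis-element-driven multiplexed reporter units; endogenous AhR activity read as reporter mRNA 24 h after dosing, via RT-PCR, 6-FAM labelling, HpaI digestion and capillary electrophoresis. Bidirectional fit relative to DMSO.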

The nature of experiment [16]: ATG_AP_2_CIS: Attagene CIS-FACTORIAL HepG2 Assay for human Activator Protein 2 (AP-2) (AID 2282932). Conditions: HepG2 AP-2 cis-reporter, Attagene transcription factor profiling; actives raise or lower the signal. In outline:
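HepG2 cells transiently transfected with cis-element reporter units and exposed for 24 h. Reporter mRNA measured by RT-PCR, FAM labelling, HpaI digestion and capillary electrophoresis. Changes in either direction fitted relative to DMSO.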

Experiment [17] can be described thus: ATG_BRE_CIS: Attagene CIS-FACTORIAL HepG2 Assay for human Bone Morphogenetic Protein (BMP) Response Element (BRE) (AID 2282933). Conditions: HepG2 BMP response element reporter, Attagene transcription factor profiling; actives raise or lower the signal. Summed up: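 Endogenous transcription factor activity read in transiently transfected HepG2 cells after 24 h chemical exposure. Bidirectional curve fitting against DMSO; readout is reporter transcript level by RT-PCR with capillary electrophoresis of labelled products.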

The target in experiment [18] is Retinoic acid receptor alpha (Homo sapiens) (UniProt P10276). The experiment is described as follows: ATG_DR5_RAR_CIS: Attagene CIS-FACTORIAL HepG2 Assay for human Retinoic Acid Receptor Alpha (RARE), DR5 submotif (AID 2282934).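 On AC50: reporter responds to endogenous RAR alpha beta and gamma in HepG2 not RARA alone.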 Conditions: HepG2 Attagene cis-factorial RARE DR5 reporter, mRNA; actives raise or lower the signal. In outline: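 HepG2 cells transiently transfected with multiplexed reporter units; DR5 cis-element drives reporter through endogenous transcription factors. After 24 h dosing, reporter mRNA quantified by RT-PCR, fluorescent labeling, HpaI digestion and capillary electrophoresis; bidirectional fitting versus DMSO.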

A short description of experiment [19]: ATG_DR4_LXR_CIS: Attagene CIS-FACTORIAL HepG2 Assay for human Liver X Receptor (LXR), DR4 submotif (AID 2282929). Conditions: HepG2 Attagene DR4 cis-reporter, mRNA transcription; actives raise or lower the signal. Summed up: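 Cells were transfected with multiple reporter transcription units, exposed to chemicals for 24 hours, then lysed for RNA. Reporter mRNA induction was measured by RT-PCR with capillary electrophoresis detection and fitted in both directions relative to DMSO.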

The nature of experiment [20]: ATG_AP_1_CIS: Attagene CIS-FACTORIAL HepG2 Assay for human Activator Protein 1 (AP-1) (AID 2282931). Conditions: HepG2 Attagene cis-factorial AP-1 reporter mRNA; actives raise or lower the signal. Summed up:
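Endogenous transcription-factor activity in human HepG2 liver cells is read through a cis-promoter reporter transcript, sampled 24 h after dosing. Detection uses RT-PCR with capillary electrophoresis; values come from bidirectional fitting relative to DMSO.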

Activity calls are given as the source filed them. How the source made its calls: active means hit-call score of the fitted dose curve at least 0.9, where 1 is the maximum; inactive means score below 0.9.

Retinoic acid receptor alpha (Homo sapiens), sequence (P10276 whole entry, looked up): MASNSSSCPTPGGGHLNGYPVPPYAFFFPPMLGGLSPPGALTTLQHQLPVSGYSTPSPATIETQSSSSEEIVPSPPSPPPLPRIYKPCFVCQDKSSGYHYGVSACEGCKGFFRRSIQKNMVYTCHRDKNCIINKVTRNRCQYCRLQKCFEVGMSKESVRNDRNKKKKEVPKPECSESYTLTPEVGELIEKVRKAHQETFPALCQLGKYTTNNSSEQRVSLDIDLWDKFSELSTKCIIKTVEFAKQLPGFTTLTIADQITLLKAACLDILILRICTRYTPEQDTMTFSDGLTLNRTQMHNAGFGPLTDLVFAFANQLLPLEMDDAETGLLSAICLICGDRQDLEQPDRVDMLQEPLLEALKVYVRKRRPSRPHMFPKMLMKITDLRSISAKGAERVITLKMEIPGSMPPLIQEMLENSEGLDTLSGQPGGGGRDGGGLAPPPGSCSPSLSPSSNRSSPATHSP
Aryl hydrocarbon receptor (Homo sapiens), sequence (P35869 whole entry, looked up): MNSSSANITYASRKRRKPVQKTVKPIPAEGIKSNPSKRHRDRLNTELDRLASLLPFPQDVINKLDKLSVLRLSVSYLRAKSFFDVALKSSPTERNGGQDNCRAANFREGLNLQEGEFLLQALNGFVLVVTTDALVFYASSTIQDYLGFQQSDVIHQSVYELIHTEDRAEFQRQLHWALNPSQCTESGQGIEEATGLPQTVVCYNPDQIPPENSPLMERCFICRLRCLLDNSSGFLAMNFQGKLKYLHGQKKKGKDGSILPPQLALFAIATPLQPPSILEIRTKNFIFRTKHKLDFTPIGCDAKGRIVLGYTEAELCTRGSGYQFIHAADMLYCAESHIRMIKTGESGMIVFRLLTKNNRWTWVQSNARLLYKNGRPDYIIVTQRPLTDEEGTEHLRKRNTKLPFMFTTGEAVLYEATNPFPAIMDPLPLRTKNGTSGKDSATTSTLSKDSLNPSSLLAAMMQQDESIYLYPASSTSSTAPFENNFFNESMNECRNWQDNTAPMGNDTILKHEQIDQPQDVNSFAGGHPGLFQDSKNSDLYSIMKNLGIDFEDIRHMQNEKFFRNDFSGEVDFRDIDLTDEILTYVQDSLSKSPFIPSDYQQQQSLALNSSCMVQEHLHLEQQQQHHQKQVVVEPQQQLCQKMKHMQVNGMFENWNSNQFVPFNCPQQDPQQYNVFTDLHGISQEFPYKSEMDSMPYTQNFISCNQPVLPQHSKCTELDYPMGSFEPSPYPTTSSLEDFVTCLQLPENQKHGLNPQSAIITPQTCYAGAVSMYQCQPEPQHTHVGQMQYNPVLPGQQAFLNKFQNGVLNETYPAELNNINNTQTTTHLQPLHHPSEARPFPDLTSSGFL
CCAAT/enhancer-binding protein beta (Homo sapiens), sequence (P17676 whole entry, looked up): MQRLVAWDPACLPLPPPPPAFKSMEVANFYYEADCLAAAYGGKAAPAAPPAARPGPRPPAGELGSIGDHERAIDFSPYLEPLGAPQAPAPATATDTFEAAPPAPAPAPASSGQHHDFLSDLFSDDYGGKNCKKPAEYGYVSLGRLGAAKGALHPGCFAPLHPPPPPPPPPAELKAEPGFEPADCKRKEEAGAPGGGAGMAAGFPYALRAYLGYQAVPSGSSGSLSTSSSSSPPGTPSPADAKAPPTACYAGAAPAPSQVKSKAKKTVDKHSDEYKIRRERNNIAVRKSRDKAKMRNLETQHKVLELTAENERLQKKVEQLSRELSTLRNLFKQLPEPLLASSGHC

Turning to `Cc1cc(C)nc(Nc2ccccc2)n1`, the AC50 in experiment [1] is 46.3 µM (active); in experiment [12], 7.42 µM (active); in [13], 6.27 µM (active); in experiment [17] it was 27 µM (active). Moreover, the outcome in experiment [2], in experiment [3], in experiment [4], in experiment [5], in experiment [6] and in experiment [7] was inactive. Besides, the outcome in experiment [8], in experiment [9], in [10], in experiment [11], in [14] and in [15] was inactive. Besides, the call in [16] and in experiment [18] was inactive.
On to `CCOc1nc(F)cc2nc(S(=O)(=O)Nc3c(Cl)cccc3Cl)nn12`, for which the compound was classed as inactive in [1], in experiment [2], in [3], in experiment [4], in experiment [5] and in [6]. The compound was called inactive in experiment [7], in experiment [8], in experiment [9], in [10], in experiment [11] and in [12]. The result in [13], in [14], in experiment [19], in experiment [15], in experiment [20] and in experiment [16] was inactive. Further, the compound was called inactive in experiment [17].
Consider `CS(=O)(=O)c1cc(C(F)(F)F)ccc1C(=O)c1cnoc1C1CC1`, for which the compound was classed as inactive in [1], in [2], in experiment [3], in experiment [4], in experiment [5] and in [6]. Further, the compound was called inactive in experiment [7], in experiment [8], in experiment [9], in experiment [10], in experiment [11] and in [12]. Moreover, the outcome in experiment [13], in experiment [14], in [15], in experiment [16], in [17] and in experiment [18] was inactive. The AC50 in experiment [20] is 78.7 µM (active).
For the compound `Nc1cnn(-c2ccccc2)c(=O)c1Cl`, the compound was called inactive in [1], in experiment [2], in experiment [3], in [4], in experiment [5] and in experiment [6]. The call in experiment [7], in experiment [8], in experiment [9], in experiment [10], in experiment [11] and in experiment [12] was inactive. For the same compound, the result in experiment [13], in experiment [14], in experiment [19], in [16] and in experiment [17] was inactive. In addition, in [15], the half-maximal activity concentration (AC50) was 50 µM (active).
In the case of `CC(C)C1(C)N=C(c2ncccc2C(=O)O)NC1=O` (configuration not stated), the call in [1], in experiment [2], in [3], in experiment [4], in experiment [5] and in experiment [6] was inactive. Also, the result in [7], in experiment [8], in [9], in experiment [10], in experiment [11] and in experiment [12] was inactive. In addition, the outcome in experiment [13], in [14], in experiment [15], in [20], in experiment [16] and in experiment [17] was inactive.
For `CC1(C)C(C(=O)OC(C#N)c2cccc(Oc3ccccc3)c2)C1(C)C` (configuration not stated), the AC50 in experiment [1] is 70.3 µM (active); in experiment [5], 100 µM (active); in [19], 14.3 µM (active); in [18] it was 3.62 µM (active). Moreover, the compound was called inactive in [2], in experiment [3], in experiment [4], in experiment [6], in [7] and in [8]. In addition, the outcome in [9], in experiment [10], in experiment [11], in [12], in [13] and in experiment [14] was inactive. In addition, the call in experiment [15], in [20], in experiment [16] and in experiment [17] was inactive.
As to `COP(=O)(OC)O/C(C)=C/C(=O)N(C)C`, the compound was classed as inactive in [1], in [2], in experiment [3], in experiment [4], in experiment [5] and in experiment [6]. For the same compound, the outcome in [7], in experiment [8], in experiment [9], in experiment [10], in experiment [11] and in [12] was inactive. Also, the outcome in [13], in experiment [14], in [19], in experiment [15], in experiment [20] and in [16] was inactive. Also, the outcome in experiment [17] and in experiment [18] was inactive.

A word on the AC50: it is the concentration giving half of the maximal activity seen.

For the origin of these results see PubChem BioAssay (EPA / NIEHS).
